The record followed here is PubChem BioAssay (NCI).

The structures appear in SMILES notation. About 83,000 compounds went through this panel and 20% of them were active in at least one assay; those are over-represented in the sample as a whole.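 Interpretation: 100, growth as untreated; towards 0, rising growth inhibition; 0, no net growth; 0 to -100, cell death. Compounds scoring below 10 were considered active.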 A number with no mark means an inactive call. Active and inactive are the calls of the source.

The test deals with MDA-MB-468 breast. Description: NCI-60 one-dose screen, 48 h (100 = growth as untreated, 0 = no growth, -100 = all killed). Particulars: 10 µM unless noted.
Turning to `C/C(=C(/C)C1CC1CCN(C(=O)c1ccccn1)S(=O)(=O)c1ccc(C)cc1)C1CCCCC1` (stereo not given), the growth is 75.7%.
Consider `COC(=O)[C@]12CC[C@@H](C(=O)/C=C/c3cccnc3)[C@@H]1[C@H]1CC[C@@H]3[C@@]4(C)C/C(=C/c5cccnc5)C(=O)C(C)(C)[C@@H]4CC[C@@]3(C)[C@]1(C)CC2`, for which the growth was -76.1% (active).
With `CCCC[P+](c1ccccc1)(c1ccccc1)c1ccccc1` the figure was -6.92% (active); with `NC(=O)CN1CCN(c2ccccc2Cl)CC1`, 108%; with `COc1cccc(C(=O)Nc2cccc(NC(=O)c3ccccn3)c2)c1`, 105%.
The same measure for `c1ccc(CCNc2ncnc3[nH]ncc23)cc1`: 70.9%; for `CC[C@@H](C(=O)[C@H](C)[C@H](O)[C@@H](C)[C@H]1O[C@H]([C@@H](CC)C(=O)N(CC)CC)CC[C@H]1C)C1O[C@]2(C=C[C@@H](O)[C@]3(CC[C@@](C)([C@H]4CC[C@](O)(CC)[C@H](C)O4)O3)O2)[C@H](C)C[C@@H]1C` (stereo not given in full): -18.3% (active).
As to `O=C(Nc1ccc(Cl)cc1)Nc1ccc(Oc2nncc3ccccc23)cc1`, the growth is -76.2% (active).
The same measure for `COc1ccc(OC)c(/C=C/c2nc(SCc3ccccc3)n(-c3ccc(Cl)cc3)n2)c1`: 34.4%; for `C[C@@H]1CN(Cc2ccc(/C=C/c3n[nH]c4ccc5nc(-c6cn[nH]c6C(F)(F)F)c6c(c5c34)CCCC6)cc2)C[C@H](C)O1`: 76.9%.
`C=C1CC[C@@]2(C#N)[C@H]3[C@H](CC[C@@H]2C)[C@@H](C)C[C@@H](CC(C)(C)C#N)[C@H]13`: the growth is 59.7%.
With `COc1ccccc1CNCCCN1C(=O)c2ccc3c4c(ccc(c24)C1=O)C(=O)N(CCCNCCCCNCCCN)C3=O`, the growth was -84.5% (active).
As for `O=S(=O)(OCCOS(=O)(=O)c1ccccc1)c1ccccc1`, the growth was 95%.
Turning to `CCOC(=O)C(C(C)=O)c1nc2sc3cc(Cl)ccc3n2c(=N)c1C#N` (stereo not given), the growth was 4.75% (active).
Turning to `COC(=O)CCOc1ccccc1`, the growth was 80%.
As for `COc1cc2c(c(OC)c1OC)CCC(c1cccc(C(=O)Nc3cccc(Cl)c3)c1)O2` (stereo not given), the growth is 77.4%.
The same measure for `CCOC(=O)c1nc(Nc2ccc(NC(=O)Nc3ccc(F)cc3)cc2)c2ccccc2n1`: 80.3%; for `CC/C=C\C[C@H]1C/C=C2/C(=O)C(Cl)=C[C@@H]2C/C=C\CCCC(=O)O1`: -69.2% (active).
The same measure for `COc1ccc(S(=O)(=O)Nc2cc(/C=C\c3cc(OC)c(OC)c(OC)c3)ccc2OC)cc1`: 7.65% (active).
With `COc1ccc(Sc2ccc3[nH]c(=O)nc(N)c3c2)cc1` the figure was 92.7%; with `COc1cc(/C=C/C(=O)CC(=O)/C=C/c2cc(Br)c(OC)c(OC)c2)cc(Br)c1OC`, 97.2%.
For the compound `O=C(Nc1nc2ccccc2s1)c1ccc(F)cc1`, the growth is 94.1%.
The same measure for `COc1cc2nc3cc([N+](=O)[O-])ccc3c(NCCCNCCO)c2cc1OC`: -49.4% (active); for `CCn1nc(-c2ccccn2)c2cccnc2c1=S`: 48.8%.
As for `COC(=O)c1c2c(c(C)[n+]([O-])c1C)C(=O)C(NCc1ccc(F)c(Cl)c1)=CC2=O`, the growth is -18% (active).
As for `c1ccc(CO[C@H]2CO[C@H]3[C@@H]2OC[C@H]3OCc2ccccc2)cc1`, the growth was 112%.
Turning to `CC1(C)C(N)=Nc2cc(OCCCCN3Cc4ccccc4C3)c(OCC3CC3)cc21`, the growth is 42.2%.
With `COc1cc(OC)c(S(N)(=O)=O)cc1C(C)=O` the figure was 98.4%.
The same measure for `COc1ccc(-c2nn(-c3cccc(NC(=O)Nc4ccc(Cl)c(C(F)(F)F)c4)c3)cc2-c2ccncc2)cc1Cl`: 23.1%; for `COc1ccc(-c2ncnc3c2ncn3CC#CCCl)cc1`: 20.8%; for `CCCCCCCCC1OC1CCCCCCCC(=O)O` (stereo not given): 89.9%.
With `CC(C)C(=O)Cc1cnccn1` the figure was 119%; with `O=C1C(SCc2ccccc2)=C(Cl)CN1c1ccccc1`, 79.7%.
In the case of `Cc1nnc(N/N=C/c2ccc([N+](=O)[O-])o2)[nH]c1=O`, the growth is 31.2%.
Take `COc1cccc(-c2nn(-c3ccccc3)cc2-c2ccnc(NCCNC(=O)c3ccccc3)c2)c1`: the growth is 47.7%.
Regarding `C#C[C@@]1(O)[C@@H](CO)O[C@@H](n2cc(Cl)c3c(N)ncnc32)[C@@H]1O`, the growth is -49% (active).
On to `CCC(C)C1NC(=O)C(CCNCS(=O)(=O)O)NC(=O)C(NC(=O)C(CCNCS(=O)(=O)O)NC(=O)C(NC(=O)C(CCNCS(=O)(=O)O)NC(=O)CCCCC(C)C)C(C)O)CCNC(=O)C(C(C)O)NC(=O)C(CCNCS(=O)(=O)O)NC(=O)C(CCNCS(=O)(=O)O)NC(=O)C(C(C)CC)NC1=O` (stereo not given), for which the growth is 16%.
In the case of `COc1cc(/C=C2\CN(C(=O)CCN3CCC(=NO)CC3)C/C(=C\c3cc(OC)c(OC)c(OC)c3)C2=O)cc(OC)c1OC`, the growth is -41.2% (active).
The same measure for `C[C@]12CC[C@@H]3c4cc(OC(F)F)c(OS(N)(=O)=O)cc4CC[C@H]3[C@@H]1CC[C@@H]2O`: -24.2% (active).
The same measure for `CCNC(=O)c1[nH]cc(-c2ccc(OC)cc2)c1-c1cc(OC)c(OC)c(OC)c1`: 18.5%.
